The first experiment deals with Activated CDC42 kinase 1 (Homo sapiens) (UniProt Q07912). Particulars: at 1 µM.
Chain of Activated CDC42 kinase 1 (Homo sapiens) (Q07912 whole entry, looked up): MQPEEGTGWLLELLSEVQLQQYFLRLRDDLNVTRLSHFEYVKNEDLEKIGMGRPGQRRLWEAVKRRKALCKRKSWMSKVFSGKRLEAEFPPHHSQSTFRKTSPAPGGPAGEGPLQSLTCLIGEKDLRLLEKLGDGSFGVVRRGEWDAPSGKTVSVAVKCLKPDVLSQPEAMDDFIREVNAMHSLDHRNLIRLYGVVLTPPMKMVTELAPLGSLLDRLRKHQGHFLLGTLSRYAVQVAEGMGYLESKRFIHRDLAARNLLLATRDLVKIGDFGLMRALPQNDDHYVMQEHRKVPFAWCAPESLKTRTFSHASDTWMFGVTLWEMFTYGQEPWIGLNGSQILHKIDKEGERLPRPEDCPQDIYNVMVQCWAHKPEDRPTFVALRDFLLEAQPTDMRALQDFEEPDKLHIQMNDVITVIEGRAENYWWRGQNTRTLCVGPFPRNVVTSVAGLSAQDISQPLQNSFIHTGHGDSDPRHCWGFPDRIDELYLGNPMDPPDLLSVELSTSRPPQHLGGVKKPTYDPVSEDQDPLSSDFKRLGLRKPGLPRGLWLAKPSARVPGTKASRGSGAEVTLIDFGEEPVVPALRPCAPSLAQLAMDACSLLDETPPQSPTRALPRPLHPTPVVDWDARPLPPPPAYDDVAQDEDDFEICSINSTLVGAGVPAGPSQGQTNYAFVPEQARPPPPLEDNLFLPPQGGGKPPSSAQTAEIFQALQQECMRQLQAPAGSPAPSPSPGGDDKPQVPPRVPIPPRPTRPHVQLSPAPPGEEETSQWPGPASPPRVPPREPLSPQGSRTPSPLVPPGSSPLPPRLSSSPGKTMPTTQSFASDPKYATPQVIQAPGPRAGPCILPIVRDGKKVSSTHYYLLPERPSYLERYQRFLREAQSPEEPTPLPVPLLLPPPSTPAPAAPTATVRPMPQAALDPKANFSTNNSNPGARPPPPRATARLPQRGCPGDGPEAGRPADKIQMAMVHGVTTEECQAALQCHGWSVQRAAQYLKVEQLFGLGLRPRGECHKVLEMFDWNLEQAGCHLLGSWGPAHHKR
In turn, `COc1cc2ncnc(Nc3cccc(Cl)c3)c2cc1OC` came in with a residual activity of 34%.
On the same count and under the same terms, for `O=C1NC(=O)C(c2cn(CCCO)c3ncccc23)=C1c1cnccn1` the value was 82%; for `O=C(NC(NC(=S)Nc1ccc(F)c([N+](=O)[O-])c1)C(Cl)(Cl)Cl)C(c1ccccc1)c1ccccc1` (stereo unspecified), 100%.
On the same count and under the same terms, for `CC(C)(C)n1nc(Cc2cccc3ccccc23)c2c(N)ncnc21` the value was 6%.
The molecule `Nc1ncnc2c1c(-c1ccc(Oc3ccccc3)cc1)cn2C1CCCC1` yielded a residual activity of 4%.
As for `O=C(c1ccccc1)c1ccc(N2CCOCC2)cc1O`, the residual activity worked out at 94%.
The molecule `COc1cc2nccc(Oc3ccc(NC(=O)Nc4cc(C)on4)c(Cl)c3)c2cc1OC` returned a residual activity of 20%.
The molecule `O=C1Cc2c([nH]c3ccc([N+](=O)[O-])cc23)-c2ccccc2N1` gave a residual activity of 44%.
Still for that read-out and setting: for `CC(C)c1nn(-c2c(Cl)cccc2Cl)c2nc(Cc3ccc(OCCO)cc3)[nH]c(=O)c12` the value was 63%; for `Cn1sc(=O)n(Cc2ccccc2)c1=O`, 77%; for `COc1ccc2c(c1)c(C1=C(c3c[nH]c4ccccc34)C(=O)NC1=O)cn2CCCN(C)C`, 65%.
`Nc1ncnc2c1cnn2-c1ccccc1`: the residual activity was found to be 91%.
With `O=C(O)/C=C/c1cc(Br)c(Br)c(Br)c1Br`, the residual activity came out at 79%.
Same read-out and setting: for `O=C1NC(=O)C(c2c[nH]c3ccccc23)=C1c1c[nH]c2ccccc12` the value was 73%.
Same read-out and setting: the value for `Cn1c2ccccc2c2c3c(c4c5ccccc5n(CCC#N)c4c21)CNC3=O` was 3%; that for `O=C1NC(=O)c2c1c1c3ccccc3[nH]c1n1cncc21` was 38%; that for `Nc1n[nH]c2nc3ccccc3nc12` was 68%.
Same read-out and setting: the value for `O=c1cc(N2CCNCC2)oc2c(-c3ccccc3)cccc12` was 88%; that for `CCCC(=O)Oc1ccc2[nH]c(C(=O)c3cc4ccccc4[nH]3)cc2c1` was 72%.
In the case of `O=C1Nc2ccccc2/C1=C\c1c(Cl)[nH]c2ccccc12`, the residual activity turned out to be 84%.
Still for that read-out and setting: for `N#Cc1c(NC(=O)c2cccc3ccccc23)sc2c1CCCC2` the value was 85%; for `O=C1Nc2ccc(Cl)cc2/C1=C/c1cc(Cl)c(O)c(Cl)c1`, 48%; for `COc1cc2nccc(Oc3ccc(NC(=S)NC(=O)c4ccccc4C)cc3)c2cc1OC`, 24%.
For `Oc1cccc(-c2nc(N3CCOCC3)c3oc4ncccc4c3n2)c1`, the residual activity is 78%.
The molecule `O=C1Cc2c([nH]c3ccc(Br)cc23)-c2ccccc2N1` displayed a residual activity of 24%.
Same read-out and setting: the value for `NC(=O)Nc1sc(-c2ccc(F)cc2)cc1C(N)=O` was 10%.
Still for that read-out and setting: for `COc1ccc(Cl)cc1NC(=O)Nc1cc(C)nc2ccccc12` the value was 90%.
`O=c1cc(N2CCOCC2)oc2c1ccc1ccccc12` registered a residual activity of 90%.
For `Nc1ncnc2[nH]nc(Nc3ccc(F)cc3)c12`, the residual activity worked out at 60%.
`O=C(c1cc2cc(O)ccc2[nH]1)c1cc2cc(O)ccc2[nH]1` gave a residual activity of 64%.

A further experiment shares this target. Particulars: at 10 µM.
As for `COc1cc2ncnc(Nc3cccc(Cl)c3)c2cc1OC`, the residual activity came out at 6%.
On the same count and under the same terms, for `O=C1NC(=O)C(c2cn(CCCO)c3ncccc23)=C1c1cnccn1` the value was 71%.
In the case of `O=C(NC(NC(=S)Nc1ccc(F)c([N+](=O)[O-])c1)C(Cl)(Cl)Cl)C(c1ccccc1)c1ccccc1` (stereo unspecified), the residual activity was found to be 78%.
For the molecule `CC(C)(C)n1nc(Cc2cccc3ccccc23)c2c(N)ncnc21`, the residual activity was 2%.
Still for that read-out and setting: for `Nc1ncnc2c1c(-c1ccc(Oc3ccccc3)cc1)cn2C1CCCC1` the value was 1%; for `O=C(c1ccccc1)c1ccc(N2CCOCC2)cc1O`, 72%; for `COc1cc2nccc(Oc3ccc(NC(=O)Nc4cc(C)on4)c(Cl)c3)c2cc1OC`, 6%.
Consider `O=C1Cc2c([nH]c3ccc([N+](=O)[O-])cc23)-c2ccccc2N1`, for which the residual activity amounted to 24%.
For `CC(C)c1nn(-c2c(Cl)cccc2Cl)c2nc(Cc3ccc(OCCO)cc3)[nH]c(=O)c12`, the residual activity is 31%.
Molecule `Cn1sc(=O)n(Cc2ccccc2)c1=O` showed a residual activity of 64%.
Take `COc1ccc2c(c1)c(C1=C(c3c[nH]c4ccccc34)C(=O)NC1=O)cn2CCCN(C)C`: the residual activity stood at 21%.
The molecule `Nc1ncnc2c1cnn2-c1ccccc1` had a residual activity of 61%.
Take `O=C(O)/C=C/c1cc(Br)c(Br)c(Br)c1Br`: the residual activity was found to be 63%.
In turn, `O=C1NC(=O)C(c2c[nH]c3ccccc23)=C1c1c[nH]c2ccccc12` yielded a residual activity of 21%.
In turn, `Cn1c2ccccc2c2c3c(c4c5ccccc5n(CCC#N)c4c21)CNC3=O` came in with a residual activity of 0%.
`O=C1NC(=O)c2c1c1c3ccccc3[nH]c1n1cncc21` gave a residual activity of 23%.
Molecule `Nc1n[nH]c2nc3ccccc3nc12` returned a residual activity of 40%.
Molecule `O=c1cc(N2CCNCC2)oc2c(-c3ccccc3)cccc12` showed a residual activity of 69%.
On the same count and under the same terms, for `CCCC(=O)Oc1ccc2[nH]c(C(=O)c3cc4ccccc4[nH]3)cc2c1` the value was 65%; for `O=C1Nc2ccccc2/C1=C\c1c(Cl)[nH]c2ccccc12`, 48%; for `N#Cc1c(NC(=O)c2cccc3ccccc23)sc2c1CCCC2`, 61%.
Still for that read-out and setting: the value for `O=C1Nc2ccc(Cl)cc2/C1=C/c1cc(Cl)c(O)c(Cl)c1` was 7%; that for `COc1cc2nccc(Oc3ccc(NC(=S)NC(=O)c4ccccc4C)cc3)c2cc1OC` was 8%; that for `Oc1cccc(-c2nc(N3CCOCC3)c3oc4ncccc4c3n2)c1` was 69%.
As for `O=C1Cc2c([nH]c3ccc(Br)cc23)-c2ccccc2N1`, the residual activity is 3%.
`NC(=O)Nc1sc(-c2ccc(F)cc2)cc1C(N)=O` displayed a residual activity of 2%.
`N#C/C(=C1/Nc2ccccc2S1)c1ccnc(NCCc2cccnc2)n1` gave a residual activity of 12%.
`COc1ccc(Cl)cc1NC(=O)Nc1cc(C)nc2ccccc12` yielded a residual activity of 80%.
`O=c1cc(N2CCOCC2)oc2c1ccc1ccccc12` returned a residual activity of 77%.
As to `Nc1ncnc2[nH]nc(Nc3ccc(F)cc3)c12`, the residual activity was 17%.
The same measure, in the same setting: for `O=C(c1cc2cc(O)ccc2[nH]1)c1cc2cc(O)ccc2[nH]1` the value was 24%.

(Values after ChEMBL document CHEMBL2218924, “A broad activity screen in support of a chemogenomic map for kinase signalling research and drug discovery” (Biochem J, 2013).)
